Reference: publication PMC7862700, “An all-to-all approach to the identification of sequence-specific readers for epigenetic DNA modifications on cytosine”

Columns and labels:
Test in all cases: DAPPL (digital affinity profiling via proximity ligation, sequencing); 10 mM Tris-HCl pH 7.5, 50 mM NaCl, 1 mM DTT, 4% glycerol, room temperature, 30 min; GST-TFs on glutathione beads, 16-mer random dsDNA library, 0.1% formaldehyde crosslink after washing; high values mean tight binding
FLI1 = biological target: T1, FLI1 (Homo sapiens, UniProt Q01543 1-452); settings: protein: recombinant; tags: N-terminal GST; dsDNA, one strand shown
T1 sequence: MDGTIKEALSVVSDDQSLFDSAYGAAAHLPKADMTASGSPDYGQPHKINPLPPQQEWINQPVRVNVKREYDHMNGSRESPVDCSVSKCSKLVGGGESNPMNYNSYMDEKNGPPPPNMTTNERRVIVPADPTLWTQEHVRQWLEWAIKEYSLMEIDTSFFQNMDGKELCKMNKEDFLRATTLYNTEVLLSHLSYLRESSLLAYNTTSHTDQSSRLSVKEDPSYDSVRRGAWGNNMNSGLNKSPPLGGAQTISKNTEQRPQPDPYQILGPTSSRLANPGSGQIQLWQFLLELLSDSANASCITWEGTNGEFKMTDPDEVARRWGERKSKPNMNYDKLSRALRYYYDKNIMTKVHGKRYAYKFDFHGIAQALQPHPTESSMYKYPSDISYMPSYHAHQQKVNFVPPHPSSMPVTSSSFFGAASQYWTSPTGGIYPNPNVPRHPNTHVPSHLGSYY
Summary of the method: (§1)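 Pools of DNA-barcoded human transcription factors, expressed in yeast as GST fusions on glutathione beads and combined with a tag-only sample, were incubated with 200 nmole of a 16-mer random double-stranded DNA library. Incubation took 30 min at room temperature in Tris/NaCl/DTT/glycerol buffer and was followed by washing, 0.1% formaldehyde crosslinking, proximity ligation (BsaI/T4 ligase, 1 h, 37 °C), PCR amplification and sequencing on an Illumina NextSeq500. Binding signal is the ratio of a hexamer's read frequency for a factor to its frequency for the tag-only sample.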

ELK1 = biological target: T2, ELK1 (Homo sapiens, UniProt P19419 1-428); settings: protein: recombinant; tags: N-terminal GST; dsDNA, one strand shown
T2 sequence: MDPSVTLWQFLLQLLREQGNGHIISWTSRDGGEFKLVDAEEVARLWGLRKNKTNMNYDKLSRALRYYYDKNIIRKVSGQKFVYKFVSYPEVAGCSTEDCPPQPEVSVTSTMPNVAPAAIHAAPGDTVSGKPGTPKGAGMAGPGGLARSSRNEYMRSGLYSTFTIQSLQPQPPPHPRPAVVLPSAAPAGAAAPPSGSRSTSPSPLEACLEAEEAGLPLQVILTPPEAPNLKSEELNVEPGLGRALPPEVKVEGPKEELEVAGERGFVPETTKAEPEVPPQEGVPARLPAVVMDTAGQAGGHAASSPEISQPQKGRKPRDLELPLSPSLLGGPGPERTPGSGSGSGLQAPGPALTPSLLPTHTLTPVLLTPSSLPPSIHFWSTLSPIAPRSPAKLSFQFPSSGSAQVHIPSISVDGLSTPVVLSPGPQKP
Summary of the method: as §1

GABPA = biological target: T3, GABPA (Homo sapiens, UniProt Q06546 1-454); settings: protein: recombinant; tags: N-terminal GST; dsDNA, one strand shown
T3 sequence: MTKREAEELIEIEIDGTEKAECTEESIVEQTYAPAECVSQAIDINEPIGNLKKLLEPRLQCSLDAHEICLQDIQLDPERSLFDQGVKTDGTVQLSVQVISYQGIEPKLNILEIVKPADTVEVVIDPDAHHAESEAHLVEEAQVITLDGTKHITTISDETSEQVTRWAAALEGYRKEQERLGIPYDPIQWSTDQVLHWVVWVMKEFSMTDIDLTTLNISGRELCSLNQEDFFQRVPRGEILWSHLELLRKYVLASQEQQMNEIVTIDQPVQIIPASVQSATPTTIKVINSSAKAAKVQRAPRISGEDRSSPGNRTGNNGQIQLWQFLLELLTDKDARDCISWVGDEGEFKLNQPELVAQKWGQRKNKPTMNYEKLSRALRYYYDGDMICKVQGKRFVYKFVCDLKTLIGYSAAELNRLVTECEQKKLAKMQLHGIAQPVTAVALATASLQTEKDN
Summary of the method: as §1

ERG = biological target: T4, ERG (Homo sapiens, UniProt P11308 1-479); settings: protein: recombinant; tags: N-terminal GST; dsDNA, one strand shown
T4 sequence: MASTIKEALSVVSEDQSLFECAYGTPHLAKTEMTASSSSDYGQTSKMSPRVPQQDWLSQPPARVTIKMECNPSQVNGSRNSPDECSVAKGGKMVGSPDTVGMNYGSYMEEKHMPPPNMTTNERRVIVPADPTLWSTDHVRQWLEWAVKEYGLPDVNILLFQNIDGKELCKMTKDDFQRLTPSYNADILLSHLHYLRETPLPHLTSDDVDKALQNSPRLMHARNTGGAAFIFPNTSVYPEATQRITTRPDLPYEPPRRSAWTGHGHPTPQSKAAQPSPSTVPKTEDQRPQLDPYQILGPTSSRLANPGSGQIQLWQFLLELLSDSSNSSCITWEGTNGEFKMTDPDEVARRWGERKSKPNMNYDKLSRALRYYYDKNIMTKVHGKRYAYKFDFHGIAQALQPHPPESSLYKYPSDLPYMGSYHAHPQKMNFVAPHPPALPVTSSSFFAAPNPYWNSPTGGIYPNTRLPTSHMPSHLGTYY
Summary of the method: as §1

ELF1 = ELF1 (Homo sapiens, UniProt P32519 1-619); settings: protein: recombinant; tags: N-terminal GST; dsDNA, one strand shown
ELF1, sequence (P32519 whole entry): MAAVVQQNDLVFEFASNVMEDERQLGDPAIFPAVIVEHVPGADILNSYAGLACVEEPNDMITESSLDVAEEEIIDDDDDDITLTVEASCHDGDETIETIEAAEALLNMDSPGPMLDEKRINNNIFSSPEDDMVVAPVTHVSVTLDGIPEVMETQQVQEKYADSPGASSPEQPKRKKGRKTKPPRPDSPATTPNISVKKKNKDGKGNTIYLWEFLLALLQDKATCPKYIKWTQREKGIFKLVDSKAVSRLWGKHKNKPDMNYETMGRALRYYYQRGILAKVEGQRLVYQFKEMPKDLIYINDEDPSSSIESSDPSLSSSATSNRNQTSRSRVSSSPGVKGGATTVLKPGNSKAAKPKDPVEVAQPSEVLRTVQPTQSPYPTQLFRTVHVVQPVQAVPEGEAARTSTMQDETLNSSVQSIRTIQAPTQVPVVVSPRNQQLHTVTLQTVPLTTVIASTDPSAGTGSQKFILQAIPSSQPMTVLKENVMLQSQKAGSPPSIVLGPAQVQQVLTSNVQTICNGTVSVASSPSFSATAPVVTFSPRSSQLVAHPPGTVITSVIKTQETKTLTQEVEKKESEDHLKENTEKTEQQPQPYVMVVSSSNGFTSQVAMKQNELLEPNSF
Summary of the method: as §1

EHF = biological target: T5, EHF (Homo sapiens, UniProt Q9NZC4 1-300); settings: protein: recombinant; tags: N-terminal GST; dsDNA, one strand shown
T5 sequence: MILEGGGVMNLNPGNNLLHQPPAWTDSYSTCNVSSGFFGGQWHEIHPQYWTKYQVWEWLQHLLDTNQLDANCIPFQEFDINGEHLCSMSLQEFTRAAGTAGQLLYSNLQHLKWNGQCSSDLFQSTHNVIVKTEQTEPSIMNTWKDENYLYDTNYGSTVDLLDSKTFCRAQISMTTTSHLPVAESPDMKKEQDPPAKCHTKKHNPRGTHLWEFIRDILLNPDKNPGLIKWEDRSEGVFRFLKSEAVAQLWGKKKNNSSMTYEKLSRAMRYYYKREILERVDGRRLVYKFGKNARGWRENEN
Summary of the method: as §1

SPI1 = SPI1 (Homo sapiens, UniProt P17947 1-270); settings: protein: recombinant; tags: N-terminal GST; dsDNA, one strand shown
Summary of the method: as §1

SPIB = SPIB (Homo sapiens, UniProt Q01892 1-262); settings: protein: recombinant; tags: N-terminal GST; dsDNA, one strand shown
SPIB, sequence (Q01892 whole entry): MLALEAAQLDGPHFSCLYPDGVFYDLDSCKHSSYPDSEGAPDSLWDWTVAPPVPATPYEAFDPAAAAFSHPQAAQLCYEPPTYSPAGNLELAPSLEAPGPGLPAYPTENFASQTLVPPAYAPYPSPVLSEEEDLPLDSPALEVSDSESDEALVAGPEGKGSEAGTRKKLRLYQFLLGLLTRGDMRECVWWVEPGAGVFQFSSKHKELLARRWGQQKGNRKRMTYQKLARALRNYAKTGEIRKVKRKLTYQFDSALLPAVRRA
Summary of the method: as §1

ELK3 = biological target: T6, ELK3 (Homo sapiens, UniProt P41970 1-407); settings: protein: recombinant; tags: N-terminal GST; dsDNA, one strand shown
T6 sequence: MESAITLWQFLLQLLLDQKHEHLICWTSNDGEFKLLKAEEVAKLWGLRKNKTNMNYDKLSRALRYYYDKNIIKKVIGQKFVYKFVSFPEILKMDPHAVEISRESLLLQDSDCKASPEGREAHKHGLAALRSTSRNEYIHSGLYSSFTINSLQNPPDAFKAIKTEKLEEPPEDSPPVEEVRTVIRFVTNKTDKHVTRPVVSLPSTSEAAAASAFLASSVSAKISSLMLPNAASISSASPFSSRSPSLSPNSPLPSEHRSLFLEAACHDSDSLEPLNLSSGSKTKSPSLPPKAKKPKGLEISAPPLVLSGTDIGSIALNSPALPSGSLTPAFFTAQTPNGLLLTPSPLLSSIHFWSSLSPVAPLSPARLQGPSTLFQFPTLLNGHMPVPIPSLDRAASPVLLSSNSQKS
Summary of the method: as §1

FEV = biological target: T7, FEV (Homo sapiens, UniProt Q99581 1-238); settings: protein: recombinant; tags: N-terminal GST; dsDNA, one strand shown
T7 sequence: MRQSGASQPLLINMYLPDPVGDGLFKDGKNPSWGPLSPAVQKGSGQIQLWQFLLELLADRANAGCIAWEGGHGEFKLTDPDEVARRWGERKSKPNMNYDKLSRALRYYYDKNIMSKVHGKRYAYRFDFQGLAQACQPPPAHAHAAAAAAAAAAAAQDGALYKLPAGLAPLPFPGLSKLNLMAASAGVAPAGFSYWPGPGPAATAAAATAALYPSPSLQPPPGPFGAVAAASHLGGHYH
Summary of the method: as §1

ETV5 = ETV5 (Homo sapiens, UniProt P41161 1-510); settings: protein: recombinant; tags: N-terminal GST; dsDNA, one strand shown
ETV5, sequence (P41161 whole entry): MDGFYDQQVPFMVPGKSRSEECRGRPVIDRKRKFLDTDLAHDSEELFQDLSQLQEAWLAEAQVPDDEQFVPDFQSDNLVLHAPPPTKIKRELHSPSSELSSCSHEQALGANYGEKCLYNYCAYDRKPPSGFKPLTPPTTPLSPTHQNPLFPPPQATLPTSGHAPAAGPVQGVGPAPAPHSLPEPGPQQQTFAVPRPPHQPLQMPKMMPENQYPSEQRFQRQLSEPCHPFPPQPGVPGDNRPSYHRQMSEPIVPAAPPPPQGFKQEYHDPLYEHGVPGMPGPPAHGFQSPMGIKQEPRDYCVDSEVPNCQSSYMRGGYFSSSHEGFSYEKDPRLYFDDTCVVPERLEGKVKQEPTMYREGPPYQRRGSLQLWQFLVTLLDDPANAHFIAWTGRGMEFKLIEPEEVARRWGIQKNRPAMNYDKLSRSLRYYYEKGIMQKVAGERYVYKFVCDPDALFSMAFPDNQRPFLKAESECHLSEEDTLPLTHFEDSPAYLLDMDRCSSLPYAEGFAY
Summary of the method: as §1

HSF1 = HSF1 (Homo sapiens, UniProt Q00613 1-529); settings: protein: recombinant; tags: N-terminal GST; chain copies: 3; dsDNA, one strand shown
HSF1, sequence (Q00613 whole entry): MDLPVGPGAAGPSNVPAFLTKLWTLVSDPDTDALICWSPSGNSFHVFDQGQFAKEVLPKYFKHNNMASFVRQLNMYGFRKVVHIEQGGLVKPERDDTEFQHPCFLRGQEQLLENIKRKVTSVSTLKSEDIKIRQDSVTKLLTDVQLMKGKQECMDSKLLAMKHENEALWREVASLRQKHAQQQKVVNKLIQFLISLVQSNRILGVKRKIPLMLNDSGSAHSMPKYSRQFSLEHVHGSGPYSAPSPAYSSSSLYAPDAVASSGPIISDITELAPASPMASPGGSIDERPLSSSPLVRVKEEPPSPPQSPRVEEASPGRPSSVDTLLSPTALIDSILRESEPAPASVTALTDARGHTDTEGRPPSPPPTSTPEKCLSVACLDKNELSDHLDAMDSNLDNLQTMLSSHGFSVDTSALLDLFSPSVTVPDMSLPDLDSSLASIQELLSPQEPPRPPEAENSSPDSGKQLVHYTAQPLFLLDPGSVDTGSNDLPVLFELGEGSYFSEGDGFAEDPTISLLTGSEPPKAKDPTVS
Summary of the method: as §1

SPIC = biological target: T8, SPIC (Homo sapiens, UniProt Q8N5J4 1-248); settings: protein: recombinant; tags: N-terminal GST; dsDNA, one strand shown
T8 sequence: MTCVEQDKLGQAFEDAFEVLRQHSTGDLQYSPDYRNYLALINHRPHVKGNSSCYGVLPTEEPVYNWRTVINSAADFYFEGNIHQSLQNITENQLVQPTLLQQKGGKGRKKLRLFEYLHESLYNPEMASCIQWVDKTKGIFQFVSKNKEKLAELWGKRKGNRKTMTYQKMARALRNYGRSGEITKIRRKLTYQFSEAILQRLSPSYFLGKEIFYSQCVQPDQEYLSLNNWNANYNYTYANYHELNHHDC
Summary of the method: as §1

ELF4 = ELF4 (Homo sapiens, UniProt Q99607 1-663); settings: protein: recombinant; tags: N-terminal GST; dsDNA, one strand shown
ELF4, sequence (Q99607 whole entry): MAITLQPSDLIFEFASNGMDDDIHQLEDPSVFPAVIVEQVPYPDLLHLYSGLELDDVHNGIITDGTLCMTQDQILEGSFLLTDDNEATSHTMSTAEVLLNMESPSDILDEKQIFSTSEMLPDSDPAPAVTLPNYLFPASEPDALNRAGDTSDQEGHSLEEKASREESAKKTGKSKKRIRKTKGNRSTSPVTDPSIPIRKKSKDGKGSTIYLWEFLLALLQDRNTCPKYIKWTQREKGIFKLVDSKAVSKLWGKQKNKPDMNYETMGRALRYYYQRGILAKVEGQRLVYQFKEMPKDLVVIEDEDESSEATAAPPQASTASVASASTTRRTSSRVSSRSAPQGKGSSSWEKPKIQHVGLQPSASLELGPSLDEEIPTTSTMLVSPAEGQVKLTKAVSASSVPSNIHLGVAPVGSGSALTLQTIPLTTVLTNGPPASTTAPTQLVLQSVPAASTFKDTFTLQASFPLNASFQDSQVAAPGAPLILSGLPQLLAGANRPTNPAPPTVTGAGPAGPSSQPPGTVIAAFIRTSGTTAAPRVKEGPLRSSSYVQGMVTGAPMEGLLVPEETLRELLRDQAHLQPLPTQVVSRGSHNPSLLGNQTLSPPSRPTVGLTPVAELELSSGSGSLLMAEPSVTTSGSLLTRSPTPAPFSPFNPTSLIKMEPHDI
Summary of the method: as §1

ELK4 = biological target: T9, ELK4 (Homo sapiens, UniProt P28324-2 1-405); settings: protein: recombinant; tags: N-terminal GST; dsDNA, one strand shown
T9 sequence: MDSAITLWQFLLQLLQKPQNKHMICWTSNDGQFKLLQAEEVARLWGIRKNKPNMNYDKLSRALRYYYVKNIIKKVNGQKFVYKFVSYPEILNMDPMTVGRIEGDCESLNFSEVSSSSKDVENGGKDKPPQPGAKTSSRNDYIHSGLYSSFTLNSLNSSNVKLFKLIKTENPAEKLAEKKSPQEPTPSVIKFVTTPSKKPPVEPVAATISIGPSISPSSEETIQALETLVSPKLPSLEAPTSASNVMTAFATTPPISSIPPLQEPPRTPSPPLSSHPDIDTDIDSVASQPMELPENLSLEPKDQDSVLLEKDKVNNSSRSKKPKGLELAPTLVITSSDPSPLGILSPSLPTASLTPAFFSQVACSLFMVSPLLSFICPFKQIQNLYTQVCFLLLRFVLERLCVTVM
Summary of the method: as §1

ETV2 = biological target: T10, ETV2 (Homo sapiens, UniProt O00321 1-342); settings: protein: recombinant; tags: N-terminal GST; dsDNA, one strand shown
T10 sequence: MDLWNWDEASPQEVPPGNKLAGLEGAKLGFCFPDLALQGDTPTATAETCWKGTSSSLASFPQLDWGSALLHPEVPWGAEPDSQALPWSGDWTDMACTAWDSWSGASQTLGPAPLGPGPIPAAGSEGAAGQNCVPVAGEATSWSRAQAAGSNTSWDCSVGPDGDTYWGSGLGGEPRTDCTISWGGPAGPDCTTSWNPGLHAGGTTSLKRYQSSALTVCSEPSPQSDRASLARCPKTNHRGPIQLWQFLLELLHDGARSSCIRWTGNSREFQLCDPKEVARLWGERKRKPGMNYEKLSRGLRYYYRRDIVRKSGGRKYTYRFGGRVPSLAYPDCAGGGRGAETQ
Summary of the method: as §1

ELF3 = biological target: T11, ELF3 (Homo sapiens, UniProt P78545 1-371); settings: protein: recombinant; tags: N-terminal GST; dsDNA, one strand shown
T11 sequence: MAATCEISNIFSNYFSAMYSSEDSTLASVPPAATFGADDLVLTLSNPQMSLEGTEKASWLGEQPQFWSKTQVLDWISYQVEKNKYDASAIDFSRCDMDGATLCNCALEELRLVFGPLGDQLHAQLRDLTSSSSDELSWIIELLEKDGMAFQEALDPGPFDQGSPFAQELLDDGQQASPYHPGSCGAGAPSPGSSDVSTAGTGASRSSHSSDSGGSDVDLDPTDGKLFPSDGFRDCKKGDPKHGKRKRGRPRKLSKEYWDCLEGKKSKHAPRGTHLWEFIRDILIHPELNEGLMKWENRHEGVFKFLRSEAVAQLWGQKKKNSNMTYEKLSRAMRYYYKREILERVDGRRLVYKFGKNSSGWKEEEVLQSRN
Summary of the method: as §1

CRX = CRX (Homo sapiens, UniProt O43186 1-299); settings: protein: recombinant; tags: N-terminal GST; dsDNA, one strand shown
CRX, sequence (O43186 whole entry): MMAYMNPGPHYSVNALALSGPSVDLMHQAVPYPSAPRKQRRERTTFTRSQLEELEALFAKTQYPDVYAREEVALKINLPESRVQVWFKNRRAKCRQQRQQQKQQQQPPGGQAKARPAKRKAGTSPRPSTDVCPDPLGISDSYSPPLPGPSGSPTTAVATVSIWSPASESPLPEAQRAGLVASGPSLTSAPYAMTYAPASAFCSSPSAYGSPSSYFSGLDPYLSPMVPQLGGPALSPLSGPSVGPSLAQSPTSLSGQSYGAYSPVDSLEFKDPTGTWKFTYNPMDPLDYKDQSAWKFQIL
Summary of the method: as §1

ETV1 = ETV1 (Homo sapiens, UniProt P50549 1-477); settings: protein: recombinant; tags: N-terminal GST; dsDNA, one strand shown
ETV1, sequence (P50549 whole entry): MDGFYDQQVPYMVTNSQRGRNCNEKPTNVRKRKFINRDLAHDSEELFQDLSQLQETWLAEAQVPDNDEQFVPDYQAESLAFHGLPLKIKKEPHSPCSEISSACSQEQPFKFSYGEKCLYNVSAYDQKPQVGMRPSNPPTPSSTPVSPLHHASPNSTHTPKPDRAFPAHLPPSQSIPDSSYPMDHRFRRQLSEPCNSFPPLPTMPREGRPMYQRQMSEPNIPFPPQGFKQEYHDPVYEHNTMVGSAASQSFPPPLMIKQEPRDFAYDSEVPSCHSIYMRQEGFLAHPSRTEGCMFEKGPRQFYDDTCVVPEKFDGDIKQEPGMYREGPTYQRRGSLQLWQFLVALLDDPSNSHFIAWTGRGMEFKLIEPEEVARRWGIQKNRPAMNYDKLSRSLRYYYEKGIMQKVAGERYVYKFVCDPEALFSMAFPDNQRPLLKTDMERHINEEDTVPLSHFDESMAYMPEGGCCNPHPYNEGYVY
Summary of the method: as §1

CCTAAA
binding signal (FLI1): 1.35 fold enrichment (6-mer frequency, TF over GST control)
binding signal (ELK1): 1.26 fold enrichment (6-mer frequency, TF over GST control)
binding signal (GABPA): 1.25 fold enrichment (6-mer frequency, TF over GST control)
binding signal (ERG): 1.37 fold enrichment (6-mer frequency, TF over GST control)
binding signal (ELF1): 1.34 fold enrichment (6-mer frequency, TF over GST control)
binding signal (EHF): 1.28 fold enrichment (6-mer frequency, TF over GST control)
binding signal (SPI1): 1.25 fold enrichment (6-mer frequency, TF over GST control)
binding signal (SPIB): 1.26 fold enrichment (6-mer frequency, TF over GST control)
binding signal (ELK3): 1.4 fold enrichment (6-mer frequency, TF over GST control)
binding signal (FEV): 1.27 fold enrichment (6-mer frequency, TF over GST control)
binding signal (ETV5): 1.33 fold enrichment (6-mer frequency, TF over GST control)
binding signal (HSF1): 1.37 fold enrichment (6-mer frequency, TF over GST control)
binding signal (SPIC): 1.32 fold enrichment (6-mer frequency, TF over GST control)
binding signal (ELF4): 1.35 fold enrichment (6-mer frequency, TF over GST control)
binding signal (ELK4): 1.29 fold enrichment (6-mer frequency, TF over GST control)
binding signal (ETV2): 1.25 fold enrichment (6-mer frequency, TF over GST control)
binding signal (ELF3): 1.4 fold enrichment (6-mer frequency, TF over GST control)
binding signal (CRX): 1.61 fold enrichment (6-mer frequency, TF over GST control)
binding signal (ETV1): 1.31 fold enrichment (6-mer frequency, TF over GST control)
